Measurements reported in PubChem BioAssay AID588453 (National Center for Advancing Translational Sciences (NCATS), 2011).
Hit rate of the full screen: of about 390,000 compounds, about 4,000 (1%) were called active. Inconclusive results (about 4%) are left out. Calls come from the whole dose curve; as a rule, active = well fitted inhibition curve with a large enough effect; inconclusive = small, poorly fitted or top-dose-only effect; inactive = no such curve, though single readings can be large or run the other way. The full list was thinned out, with actives kept by preference.

What follows are compounds tested against Thioredoxin reductase 1, cytoplasmic (Rattus norvegicus) (UniProt O89049) (assay: qHTS Assay for Inhibitors of Mammalian Selenoprotein Thioredoxin Reductase 1 (TrxR1): qHTS). Conditions: recombinant rTrxR1, NADPH fluorescence consumption, selenite substrate; series mostly up to 114 µM; activity change, negative = inhibition: at the top concentration.
Sequence of Thioredoxin reductase 1, cytoplasmic (Rattus norvegicus) (O89049 whole entry, looked up): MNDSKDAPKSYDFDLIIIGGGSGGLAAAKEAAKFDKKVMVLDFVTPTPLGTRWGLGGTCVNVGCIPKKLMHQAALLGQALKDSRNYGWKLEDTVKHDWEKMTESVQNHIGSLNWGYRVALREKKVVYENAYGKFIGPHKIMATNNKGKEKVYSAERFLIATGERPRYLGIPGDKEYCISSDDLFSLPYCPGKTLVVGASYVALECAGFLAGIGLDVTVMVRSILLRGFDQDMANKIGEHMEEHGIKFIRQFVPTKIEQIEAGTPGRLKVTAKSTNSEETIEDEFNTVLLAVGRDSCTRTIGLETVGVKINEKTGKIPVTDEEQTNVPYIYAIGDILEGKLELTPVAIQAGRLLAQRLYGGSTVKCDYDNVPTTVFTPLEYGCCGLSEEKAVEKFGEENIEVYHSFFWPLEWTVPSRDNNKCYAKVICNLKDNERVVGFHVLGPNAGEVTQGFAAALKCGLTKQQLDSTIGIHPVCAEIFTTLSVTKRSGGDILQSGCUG
In short: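 Rat TrxR1 (90 nM in the dispensed reagent) was pre-reduced with 400 uM NADPH for 5 min at room temperature, then incubated with compound for 15 min. After 400 uM selenite was added, NADPH fluorescence (Ex 340/Em 450 nm) was followed for 8 min.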
% is set by controls: 0 for no effect and ±100 for the full control effect; potency is the fitted concentration of half-maximal effect.
Note: nearly all actives have a fitted effect of over 65% in size.

Row | SMILES | activity change, negative = inhibition | Potency
1 | O=C1C2C(c3ccccc3)CC=CC2C(c2ccoc2)N1Cc1ccccc1 (stereo not given) | -7.81% (inactive) | 
2 | COc1ccccc1CNC(=O)C(Cc1ccccc1)NS(=O)(=O)c1ccc2c(c1)oc(=O)n2C (stereo not given) | 15.7% (inactive) | 
3 | CCC(=O)N1CCc2cc(Br)cc(S(=O)(=O)CCC(=O)NCc3ccccc3OC)c21 | 13.2% (inactive) | 
4 | CCCCOc1ccc(CN2C(=O)C(=O)c3cc(Br)cc(C)c32)cc1OC | -11.8% (inactive) | 
5 | Cc1cc(NC(=O)CSc2nc(=O)cc(N)n2-c2ccc(F)cc2)no1 | 8.12% (inactive) | 
6 | COc1ccc(Cl)cc1NC(=O)CSc1nc(-c2cccs2)cc(C(F)(F)F)n1 | 15.6% (inactive) | 
7 | CCOC(=O)N1CCN(c2cc(C)c([N+](=O)[O-])cc2F)CC1 | 9.84% [at 57.1 µM] (inactive) | 
8 | CC(C)CNC(=S)NC(=O)c1ccc(Cl)cc1 |  | 14.1 µM (active)
9 | Cc1[nH]c2ccccc2c1C(=O)C(=O)N(C)c1ccccc1 | 14.2% (inactive) | 
10 | O=C(NC(=S)Nc1ccc(Br)cc1F)C1CCCCC1 | 11% [at 57.1 µM] (inactive) | 
11 | COc1ccc(C(=O)C2CCCN(C(=O)c3cnsn3)C2)c(C)c1 (stereo not given) | 21.1% (inactive) | 
12 | Cc1ccc2c(c1)N(C(=O)CCC(=O)NCc1ccccc1F)CC(C)O2 (stereo not given) | 9.14% (inactive) | 
13 | CC(Nc1ccc(-c2nc(-c3ccco3)no2)cc1[N+](=O)[O-])c1ccccc1 (stereo not given) |  | 44.7 µM (active)
14 | CNC(=O)NC(=O)CSc1nnc(-c2ccc(F)cc2)n1CC1CCCO1 (stereo not given) | 22.1% [at 57.1 µM] (inactive) | 
15 | CCCCOC(=O)CNc1nnc(SCC(=O)OCC)[nH]c1=O |  | 11.2 µM (active)
16 | COc1ccc(C(=O)C2CCCN(S(=O)(=O)c3cccc(C)c3)C2)c(C)c1 (stereo not given) | 20.3% (inactive) | 
17 | CCOc1ccc(CNC(=O)c2ccc3nc(CC)c(CC)nc3c2)cc1OC | 15.6% [at 57.1 µM] (inactive) | 
18 | CCn1c(CNC(=O)C23CC4CC(CC(C4)C2)C3)nnc1SCC(=O)Nc1ccc(OC)cc1 | -3.1% (inactive) | 
19 | CS(=O)c1ccc(/C=C2\C=Cc3ccccc32)cc1 (stereo not given) | -8.61% (inactive) | 
20 | COc1ccccc1-n1c(-c2cc(-c3ccco3)[nH]n2)n[nH]c1=S |  | 44.7 µM (active)
21 | COc1ccc(OC)c(NC(=O)CSc2nc3ccccc3nc2N2CCCCC2)c1 | -6.8% (inactive) | 
22 | CCOc1ccc(-c2cc3c(=O)n(CC(=O)NCc4ccc(OC)cc4)ccn3n2)cc1 | 22.5% [at 57.1 µM] (inactive) | 
23 | CCOC(=O)c1scc(-c2ccc(C)cc2)c1S(=O)(=O)Nc1cc(C)ccc1C | 18.8% [at 57.1 µM] (inactive) | 
24 | COc1ccc(Cn2c(=O)n(-c3ccccc3C)c(=O)c3c4c(sc32)CN(C(C)=O)CC4)cc1 | 2.71% (inactive) | 
25 | O=C(CC1N=C2c3ccccc3N=C(SCc3ccc(F)cc3)N2C1=O)NCc1cccs1 (stereo not given) | 1.84% [at 57.1 µM] (inactive) | 

Row | SMILES | activity change, negative = inhibition | Potency
26 | COc1cc(Cl)c(C)cc1NC(=O)CSc1nnc(CN2CCCC2)o1 | 33.7% (inactive) | 
27 | COc1ccc(N2C(=O)CC(Sc3n[nH]c(-c4ccc(C)cc4)n3)C2=O)cc1 (stereo not given) |  | 5.01 µM (active)
28 | COc1ccc(C=C(C#N)C#N)c(CSc2ccccn2)c1 |  | 11.2 µM (active)
29 | COc1ccc(CNC(=O)c2cc3c(=O)[nH]c4ccc(C)cc4c3s2)c(OC)c1 | 25.7% (inactive) | 
30 | Cc1ccc(/C([O-])=C(/C(=S)NCc2ccco2)[n+]2ccccc2)cc1[N+](=O)[O-] |  | 56.2 µM (active)
31 | O=C(Cn1c[n+](CC(=O)c2ccc([N+](=O)[O-])cc2)cn1)c1ccc([N+](=O)[O-])cc1 | -30.7% (inactive) | 
32 | Cc1c(CCO)sc[n+]1CC(=O)c1ccc2ccccc2c1 | 14% (inactive) | 
33 | ClC/C=C/C[n+]1ccccc1Cl | -29.2% (inactive) | 
34 | COc1cc(OC)cc(C(=O)OCC(=O)Nc2sccc2C(N)=O)c1 | 15.1% (inactive) | 
35 | COc1ccc2cc(-c3[nH]ncc3CNCCn3nc(C)cc3C)ccc2c1 | 28.7% (inactive) | 
36 | CCc1ccc(N(CC)C(=O)CCn2cnc3onc(-c4ccc(F)cc4)c3c2=O)cc1 | 9.72% (inactive) | 
37 | Cc1ccc(OCC(=O)c2cc(C)n(Cc3ccco3)c2C)c([N+](=O)[O-])n1 | -0.57% (inactive) | 
38 | CC1CCN(C(=O)Cn2c(=O)n(-c3ccc(Cl)cc3)c(=O)c3c4c(sc32)CCC4)CC1 | 21% (inactive) | 
39 | CCC1CCCCN1S(=O)(=O)c1ccc(NC(=O)c2cc(=O)c3ccccc3o2)cc1 (stereo not given) | 16.9% (inactive) | 
40 | O=C(CN1CCN(S(=O)(=O)c2cc(Cl)ccc2Cl)CC1)c1ccc(O)c(O)c1 |  | 44.7 µM (active)
41 | NC(=O)CSc1oc(-c2cccs2)nc1S(=O)(=O)c1ccccc1 | 7.07% [at 57.1 µM] (inactive) | 
42 | Cc1cc(C)cc(C(=O)NC2C(=O)N3C(C(=O)O)=C(CSc4nnc(C)s4)CSC23)c1 (stereo not given) |  | 8.91 µM (active)
43 | O=C(C1COc2ccccc2O1)N(Cc1cccnc1)c1nc2c(F)cc(F)cc2s1 (stereo not given) | 23.2% [at 57.1 µM] (inactive) | 
44 | COc1cc(OC)cc(C(=O)NCCc2csc3nc(-c4ccccc4F)nn23)c1 | 6.74% [at 57.1 µM] (inactive) | 
45 | CCOc1ccc(C(=O)N2CCN(CCc3ccccn3)CC2)cc1 | 13.2% (inactive) | 
46 | CCCS(=O)(=O)c1ncc(Cl)c(C(=O)Nc2scc(-c3ccccc3)c2C(=O)OCC)n1 |  | 4.47 µM (active)
47 | CCN1CCN(C(c2cccnc2)c2cc(Cl)c3cccnc3c2O)CC1 (stereo not given) |  | 4.47 µM (active)
48 | COc1ccccc1/C=C/C1=NC(=C\N(C)C)/C(=O)O1 | 9.66% [at 57.1 µM] (inactive) | 
49 | C[N+]1(CC(=O)c2cccs2)CCOCC1 | 0.401% (inactive) | 
50 | COc1ccc(-c2nc3ccc(C(=O)NCc4ccc(C)cc4)cc3nc2-c2ccc(OC)cc2)cc1 | 36.4% [at 57.1 µM] (inactive) | 
